# Laboratory results taken from PubChem BioAssay (NCATS).
# Results filed as inconclusive are left out. Active and inactive are the calls of the source. The call rests on the fitted dose curve; in most records, active means well fitted inhibition curve with a large enough effect; inconclusive means small, poorly fitted or top-dose-only effect; inactive means flat fitted curve, though single readings scatter.
# Experiment: BET inhibitor-based combinations targeting novel dependencies in MECOM-rearranged (r) AML: AML-194 cell line (AID 2202237; further: nearly all actives have a fitted effect of over 40% in size;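 on viability (% of control): plate controls were vehicle wells for no effect and wells without cells for full effect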)
# Conditions: AML-194 (MECOM-r AML) viability, CellTiter-Glo, 48 h; series mostly up to 46 µM; viability (% of control): at the top concentration
# Procedure, shortened: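 Each compound was tested at eleven concentrations on cells seeded at 500/well. After two days' incubation, ATP-based luminescence reported viability; responses relative to DMSO and blank wells yielded AUC and cell-line-centred Z-AUC.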
# Potency means the concentration at half of the fitted maximal effect.
Structure (SMILES),viability (% of control),Potency
CC(C)(C)C(=O)Oc1ccc(S(=O)(=O)Nc2ccccc2C(=O)NCC(=O)O)cc1,102% (inactive),
CC(C)COCC(CN(Cc1ccccc1)c1ccccc1)N1CCCC1 (stereo not drawn),,23.5 µM (active)
COc1ccc(C2CNC(=O)C2)cc1OC1CCCC1 (stereo not drawn),108% (inactive),
Cc1cc(C)c(/C=C2\C(=O)Nc3ccccc32)[nH]1,96.9% (inactive),
NCCc1cnc[nH]1,87.5% (inactive),
Nc1nc2c(ncn2COCCO)c(=O)[nH]1,111% (inactive),
NS(=O)(=O)c1cc2c(cc1Cl)NCNS2(=O)=O,108% (inactive),
COc1ccc([C@@H]2Sc3ccccc3N(CCN(C)C)C(=O)[C@@H]2OC(C)=O)cc1,109% (inactive),
